# An excerpt weighted towards active compounds, which were near 21% of everything screened.
# IL1B secr inh – qHTS for Inhibitors of Inflammasome Signaling: IL-1-beta AlphaLISA Primary Screen; THP-1 LPS/ATP IL-1B secretion, AlphaLISA, 16 h; active compounds read low; activity change, % at 57.5 µM; actives 4.7% (n = 360,000); in the data active = activity change below about -50%; inconclusive = mostly about -30% to -49%
#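 THP-1 cells pretreated 1 hr with compounds (up to 57.5 uM final), then stimulated with LPS (250 ng/mL final) plus ATP (1.25 mM final); secreted IL-1B measured by AlphaLISA after 16 hr, decreased signal indicating inhibition.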
# D3 antag – qHTS of D3 Dopamine Receptor Antagonist: qHTS. D(3) dopamine receptor (Homo sapiens), P35462. actives 2.5% (n = 360,000). D3R cells, DiscoveRx beta-arrestin luminescence, antagonist mode; active compounds read low. max response, negative = inhibition, %; in the data active = max response below about -50%; inconclusive = no clear call, values can overlap the other calls
#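 Cells expressing the human receptor were seeded at 1500 cells/well, incubated overnight at 37 degrees C in 5% CO2, then exposed to library compounds with dopamine controls for 90 minutes at 37 degrees C before luminescent detection.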
# DRD3 agonist – qHTS of D3 Dopamine Receptor Agonist: qHTS; D3R DiscoveRx beta-arrestin cells, luminescence, 90 min; max activation, %; actives 0.58% (n = 410,000); in the data active = max activation above about 30%
#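 Cells at 1500/well, incubated overnight, then treated with pinned compounds (dopamine as control) for 90 min at 37 degrees C. DiscoveRx reagent added for 30 - 60 minutes at room temperature; luminescence read.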
# TDP1 cell CPT – qHTS for Inhibitors of human tyrosyl-DNA phosphodiesterase 1 (TDP1): qHTS in cells in presence of CPT; chicken DT40 Tdp1-/-;hTDP1 cells + 20 nM CPT, ATP luminescence, 48 h; Potency, µM (highest dose often 46.2 µM), most hits filed as inhibitors; actives 12% (n = 420,000); also: nearly all actives have a fitted effect of over 55% in size
#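 Chicken DT40 Tdp1-/- cells stably complemented with human TDP1 were seeded at 400 cells/well in medium containing 20 nM camptothecin, exposed to pin-transferred compounds, and grown at 37 °C for at least 48 hr. Viability was read as ATP luminescence.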
# ClpP mod – qHTS Assay for Activators of ClpP; AID 651965, 2013; ATP-dependent Clp protease proteolytic subunit (Bacillus subtilis (strain 168)), P80244; actives 1.9% (n = 340,000); purified B. subtilis ClpP, FRET peptide cleavage, 20 min; Potency, µM (series often up to 57.5 µM); active = well fitted falling curve with a large enough effect; inconclusive = small, poorly fitted or top-dose-only effect; inactive = no such curve, though single readings can be large or run the other way; also: the source files actives as falling curves though it sought activators and does not explain the sign; nearly all actives have a fitted effect of over 65% in size
# Target sequence (P80244 whole entry, looked up): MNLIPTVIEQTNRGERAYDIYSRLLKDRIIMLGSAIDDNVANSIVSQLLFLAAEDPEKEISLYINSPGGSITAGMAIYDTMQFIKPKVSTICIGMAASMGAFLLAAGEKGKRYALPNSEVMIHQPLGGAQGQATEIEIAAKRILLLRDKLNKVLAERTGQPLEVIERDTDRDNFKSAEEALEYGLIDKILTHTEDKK
#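 FRET quenching reversal measured ClpP activation: 10 microg/mL B. subtilis ClpP at pH 8 with the FRET-FV decapeptide, read at 430 nm after 320 nm excitation. The 20-min minus 0-min signal was scaled between DMSO/no-enzyme wells and ADEP (5.8 microM final).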
# TDP1 cell noCPT – qHTS for Inhibitors of human tyrosyl-DNA phosphodiesterase 1 (TDP1): qHTS in cells in absence of CPT. DT40 Tdp1-/- hTDP1 cells, no CPT, ATP luminescence, 48 h. actives 15% (n = 420,000). Potency, µM (doses to about 46.2 µM), usual class: inhibitors; also: nearly all actives have a fitted effect of over 55% in size
#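 A cellular qHTS used chicken DT40 cells lacking endogenous Tdp1 but carrying stably transfected human TDP1. Compounds were applied without camptothecin, and cell growth kinetics were judged by ATP-dependent luminescence after ≥48 hr.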
# Numbers stand for hits; – = inactive; ? = inconclusive; · = no result shown. Unless noted, calls follow the shape of the dose curve; as a rule, active = well fitted inhibition curve with a large enough effect; inconclusive = small, poorly fitted or top-dose-only effect; inactive = flat fitted curve, though single readings scatter.
SMILES,IL1B secr inh,D3 antag,DRD3 agonist,TDP1 cell CPT,ClpP mod,TDP1 cell noCPT
O=C1C=C(c2cccc(O)c2)C[C@@H](c2ccc(F)cc2)C1,–,?,–,21µM,–,?
O=S(=O)(Nc1cnc2ccccc2c1)N1CCCCCC1,–,–,–,21µM,–,13µM
CC(C)(C)NC(=O)CSc1nc2ccc(NC(=O)CSc3nnnn3Cc3ccccc3)cc2s1,–,–,–,8.2µM,–,10µM
Cc1ccc(S(=O)(=O)N2[C@H](CC(=O)c3ccccc3)OC[C@@H]2C)cc1,–,–,–,?,–,?
O=C(Nc1cccc(Cl)c1Cl)c1ccc2c(c1)N(Cc1cccc(Cl)c1)C(=O)c1ccccc1S2(=O)=O,·,·,–,·,–,·
COc1ccc(NC(=O)Cn2nc(C(=O)O)c3ccccc3c2=O)cc1OC,–,–,–,–,·,–
Cc1n[nH]c(C)c1S(=O)(=O)N(CC(=O)NCc1ccccc1Cl)c1ccc(C(C)C)cc1,·,·,–,?,–,16.4µM
CCCNc1nc(N2CCCC2)nc(N2CCCC2)n1,-65,–,–,?,·,13µM
COc1cccc(-c2cn3c(n2)sc2cc(C(=O)NCCc4ccccc4)ccc23)c1,·,·,–,7.3µM,–,7.3µM
COc1ccc(CNC(=O)C(C)N(C)Cc2cccc(F)c2)cc1 (centres undefined),–,–,–,?,–,–
C[C@@H]1CN([C@@H](C)CO)C(=O)CCCn2nncc2CO[C@@H]1CN(C)S(=O)(=O)c1ccc(C#N)cc1,–,–,–,–,–,–
COc1ccccc1NC(=O)CSc1nnc2ccc(-c3ccccn3)nn12,–,–,–,?,–,–
O=S(=O)(c1ccccc1)c1nc(-c2cccs2)oc1N1CCCCC1,·,·,–,29.1µM,–,?
CC[C@H](C)[C@@H](CN[C@H](CCCCNC)CNC)NCC1CCCC1,–,–,–,–,–,–
COC(=O)Cn1ccc2cc(S(=O)(=O)N3CCCCCC3)ccc21,–,–,–,–,–,–
Oc1cccc(-c2csc(C(O)(c3ccccc3)C(F)(F)F)n2)c1 (centres undefined),–,–,–,?,–,?
Cc1ccc(CN(C(=O)COc2ccc(Br)cc2)c2ccccn2)o1,·,·,–,?,–,16µM
COC1=C(OC)C(=O)C(Sc2ccc3ccccc3c2)=CC1=O,-104,-62,–,1.3µM,–,1.3µM
COc1ccc(-c2cc(C(=O)OCC(=O)c3cccc(OC)c3)c3cccc(Cl)c3n2)cc1,·,·,–,–,–,–
O=C(Nc1ccccc1Cl)Nc1ccnn1C1CCN(C(=O)CCN2CCCO2)CC1,–,–,–,–,–,–
CN(CCC#N)C(=O)COC(=O)c1c2c(nc3ccccc13)/C(=C/c1ccco1)CC2,-58,–,–,?,–,?
CCOC(=O)C1CCN(CC(=O)Nc2cc(S(=O)(=O)N3CCOCC3)ccc2C)CC1,–,–,–,–,·,–
CCNC(=S)N1CCN(c2ccccc2OCC)CC1,–,–,–,–,–,–
COc1ccc(-c2ccc3c(N)c(C(=O)Nc4cccc(C)c4)sc3n2)cc1,·,·,–,16µM,–,?
Cc1cc(O)c(C=Nc2ccc(N3CCOCC3)cc2)c(C)c1Cl,–,–,–,–,·,?
CCOC(=O)c1c(NC(=O)CN2CCCCC2)sc2c1CCC(C=O)=C2Cl,–,?,–,4µM,–,3.5µM
Cc1nc2ncnn2c(C)c1CCC(=O)NCCCN1CCN(c2cccc(Cl)c2)CC1,–,-52,–,–,–,–
CC1CN(C(=O)c2ccccc2OCc2ccc(Cl)cc2Cl)CC(C)O1 (centres undefined),–,–,–,16µM,–,3.7µM
CCCCCCCNC(=O)C1(CC2CC(c3ccc(Cl)cc3)=NO2)CCN(C(=O)CCCCCBr)CC1 (centres undefined),?,–,–,16µM,–,18µM
